36 compounds from PubChem BioAssay (Tox21) can be followed below.

The target in test [1] is Retinoic acid receptor RXR-alpha (Homo sapiens) (UniProt P19793). As to the kind of experiment: qHTS assay to identify small molecule agonists of the RXR signaling pathway (AID 1159527; calls by dose curve; note: nearly all actives have a fitted effect of over 35% in size; note: potency is the fitted concentration of half-maximal effect). In short, it runs like this: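 16 hr incubation of compound-treated RXR-alpha-UAS-bla HEK 293T cells (2% charcoal-stripped FBS, 37 C) preceded a 2 hr room-temperature LiveBLAzer FRET substrate step and blue/green fluorescence measurement.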

Test [2] in a line: qHTS assay to identify small molecule agonists of the RXR signaling pathway - cell viability counter screen (AID 1159529).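 Note: HEK 293T cells carrying an RXR-alpha UAS beta-lactamase reporter; series mostly up to about 77 µM; nearly all actives have a fitted effect of over 50% in size.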 In short, it runs like this:
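In this parallel viability measure, GeneBLAzer RXR-alpha HEK 293T cells (2% charcoal-stripped FBS) were given a 5 hr preincubation, treated with compounds 16 hr at 37 C, and read by CellTiter-Glo luminescence.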
On the technique in general: qHTS replaces the single test concentration by a dilution series.

Test [3] can be described thus: qHTS assay to identify small molecule antagonists of the retinoid acid receptor (RAR) signaling pathway - cell viability counter screen (AID 1159551). Note: nearly all actives have a fitted effect of over 35% in size. In short, it runs like this: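 Retinol-stimulated (1 uM final) C3RL4 cells, compound 6 h, 37 C; readout CellTiter-Glo luminescence (ATP) after 30 min RT incubation.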
Test [4] can be described thus: qHTS assay to identify small molecule antagonists of the retinoic acid receptor (RAR) signaling pathway (AID 1159552; note: nearly all actives have a fitted effect of over 50% in size). The essentials:
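C3RL4 RARE-luc cells, overnight plating; retinol 1 uM final added right after compound; 6 hr 37 C; luciferase read at 30 min RT.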

Test [5] in a line: qHTS assay to identify small molecule agonists of the retinoic acid receptor (RAR) signaling pathway (AID 1159553). Note: potency is the fitted concentration of half-maximal effect. In short, it runs like this:
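Reporter readout comes from luciferase under RARE control in C3RL4 cells; compound exposure lasts 6 hr at 37 C in 5% CO2, and luminescence is recorded following a 30 min room-temperature incubation with reagent.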

Records with an inconclusive call do not appear. Calls of active or inactive are those of the source. Unless noted, calls come from the whole dose curve; as a rule, active = well fitted curve in the direction sought with a large enough effect in the repeat runs; inconclusive = weak or mixed curves; inactive = no such curve, though single readings can be large; an effect the other way counts as inactive or inconclusive.
% is set by controls: 0 for no effect and ±100 for the full control effect.

Sequence of Retinoic acid receptor RXR-alpha (Homo sapiens) (P19793 whole entry, looked up): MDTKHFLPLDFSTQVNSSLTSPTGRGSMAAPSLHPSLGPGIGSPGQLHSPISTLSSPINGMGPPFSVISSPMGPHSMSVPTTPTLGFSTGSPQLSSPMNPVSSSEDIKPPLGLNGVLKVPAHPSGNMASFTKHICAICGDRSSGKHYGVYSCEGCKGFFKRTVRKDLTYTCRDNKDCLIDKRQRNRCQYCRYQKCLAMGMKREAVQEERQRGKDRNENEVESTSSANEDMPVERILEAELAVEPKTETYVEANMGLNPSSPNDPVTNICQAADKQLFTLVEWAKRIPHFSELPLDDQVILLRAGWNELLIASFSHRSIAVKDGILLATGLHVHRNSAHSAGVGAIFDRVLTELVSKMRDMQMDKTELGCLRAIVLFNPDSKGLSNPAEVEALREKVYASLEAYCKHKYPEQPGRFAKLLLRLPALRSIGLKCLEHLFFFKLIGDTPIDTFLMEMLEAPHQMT

Take `CC(=O)Nc1ccc(C)c(Cl)c1`: the Potency entry in test [1], in test [2], in test [4] and in test [5] was “inactive” throughout. Moreover, in test [3], the outcome was inactive.

Take `O=[N+]([O-])c1nccn1CO[C@@H](CO)[C@H](O)CO`: the Potency entry in test [1], in test [2], in test [4] and in test [5] was “inactive” each time. In addition, the result in test [3] was inactive.

Take `COc1cc(C)ccc1C(C)C`: the Potency result in test [1], in test [2], in test [4] and in test [5] was “inactive” throughout. In addition, the call in test [3] was inactive.

In the case of `COC(=O)c1ccc2cc(C(=O)OC)ccc2c1`, the activation in test [1] is 0.118% [at 15.8 µM] (inactive). The activity change, negative = cytotoxicity in test [2] was -6.68% [at 15.8 µM] (inactive); in test [3], 0.0867% [at 19 µM] (inactive). Besides, the activity, negative = inhibition in test [4] is -32% [at 19 µM] (inactive).

In the case of `CC(Oc1c(Cl)cccc1Cl)C1=NCCN1` (stereo unspecified), the Potency result in test [1], in test [2] and in test [4] was “inactive” each time. The call in test [3] was inactive.

In the case of `Cc1c(C(=O)NCCO)[n+](=O)c2ccccc2n1[O-]`, the Potency entry in test [1] and in test [2] was “inactive” throughout. Also, the outcome in test [3] was inactive.

As to `CCOc1ccc(OCC)c(Cl)c1`, the Potency result in test [1], in test [2], in test [4] and in test [5] was “inactive” in each case. Further, in test [3], the call was inactive.

Consider `CC1=NN(c2cc(Cl)c(S(=O)(=O)O)cc2Cl)C(=O)C1N=Nc1ccc(S(=O)(=O)O)cc1` (stereo unspecified), for which the Potency entry in test [1] and in test [2] was “inactive” in each case. The call in test [3] was inactive.

As to `CCN(CC)CC1CCCCN1CC(=O)N1c2ccccc2C(=O)Nc2cccnc21` (stereo unspecified), the Potency result in test [1], in test [2] and in test [4] was “inactive” each time. In test [3], the call was inactive.

On to `Oc1ccccc1F`, for which the Potency result in test [1], in test [2], in test [4] and in test [5] was “inactive” throughout. For the same compound, the result in test [3] was inactive.

`Cc1cccc(C)c1NC(=O)CN1CCCCCC1`: the Potency result in test [1] and in test [2] was “inactive” throughout. In addition, in test [3], the call was inactive.

Regarding `C[C@@H]1CN(c2c(F)c(N)c3c(=O)c(C(=O)O)cn(C4CC4)c3c2F)C[C@H](C)N1`, the activation in test [1] is 12.8% [at 15.8 µM] (inactive). Further, the results for the activity change, negative = cytotoxicity in test [2] and in test [3] were 8.39% [at 15.8 µM] (inactive) and 2.38% [at 19 µM] (inactive), respectively. Besides, the activity, negative = inhibition in test [4] was 6.27% [at 19 µM] (inactive). In test [5], the Potency entry is “inactive”.

Consider `FC(F)(F)C(Cl)(Cl)Cl`, for which the Potency entry in test [1], in test [2], in test [4] and in test [5] was “inactive” in each case. For the same compound, the compound was classed as inactive in test [3].

As for `NC(Cc1ccc(F)cc1)C(=O)O` (stereo unspecified), in test [1], the activation is 12.3% [at 6.98 µM] (inactive). For the same compound, the activity change, negative = cytotoxicity in test [2] is 2.52% [at 6.97 µM] (inactive); in test [3], 2.5% [at 8.39 µM] (inactive).

As to `Cc1ccc(C(C)C)cc1O`, the Potency entry in test [1] and in test [2] was “inactive” in each case. In test [3], the result was inactive.

With `CC1CN(c2ccccc2)NC1=O` (stereo unspecified), the Potency entry in test [1], in test [2] and in test [4] was “inactive” in each case. Further, the result in test [3] was inactive.

Regarding `CO[Si](C)(C)OC`, the Potency entry in test [1], in test [2], in test [4] and in test [5] was “inactive” each time. In test [3], the compound was called inactive.

As to `CCCCCOc1ccc(C2SC(=O)NC2=O)cc1OCC` (stereo unspecified), the Potency in test [1] was 5.35 µM (active); in test [5], 21.1 µM (active). In addition, the Potency result in test [2] and in test [4] was “inactive” in each case. Besides, the compound was classed as inactive in test [3].

Consider `CS(=O)(=O)c1ccc([C@@H](O)[C@@H](CF)NC(=O)C(Cl)Cl)cc1`, for which the Potency entry in test [1], in test [2], in test [4] and in test [5] was “inactive” throughout. Further, in test [3], the compound was called inactive.

As for `O=c1[nH]cnc2c1ncn2[C@@H]1O[C@H](CO)[C@@H](O)[C@H]1O`, the Potency entry in test [1] and in test [2] was “inactive” each time.

Turning to `O=S(=O)(O)C(F)(F)F`, the Potency result in test [1], in test [2], in test [4] and in test [5] was “inactive” in each case. For the same compound, in test [3], the compound was called inactive.

Consider `O=C(Cl)c1cccc([N+](=O)[O-])c1`, for which the Potency entry in test [1], in test [2], in test [4] and in test [5] was “inactive” each time. Also, the outcome in test [3] was inactive.

Regarding `CCN(CC)C(=O)N(CC)CC`, the Potency result in test [1], in test [2], in test [4] and in test [5] was “inactive” each time. In test [3], the compound was classed as inactive.

Consider `Cc1c[nH]c(=S)[nH]c1=O`, for which the Potency result in test [1], in test [2] and in test [4] was “inactive” in each case. Also, the call in test [3] was inactive.

Regarding `CC1=CC(=O)CC(C)(C)C1=O`, the Potency result in test [1], in test [2], in test [4] and in test [5] was “inactive” in each case. In test [3], the call was inactive.

With `CCCc1c2oc(C(=O)O)cc(=O)c2cc2c(=O)cc(C(=O)O)n(CC)c12`, the Potency result in test [1], in test [2] and in test [4] was “inactive” throughout. Moreover, in test [3], the compound was classed as inactive.

Turning to `CCCNC(C)(C)COC(=O)c1ccccc1`, the Potency result in test [1], in test [2], in test [4] and in test [5] was “inactive” each time. Besides, the compound was classed as inactive in test [3].

For `CC(C)C(=O)OCC(C)(C)C(O)C(C)C` (stereo unspecified), the Potency entry in test [1], in test [2], in test [4] and in test [5] was “inactive” each time. Also, the call in test [3] was inactive.

Take `Cc1ccc([N+](=O)[O-])cc1Cl`: the Potency entry in test [1], in test [2], in test [4] and in test [5] was “inactive” throughout. Also, the call in test [3] was inactive.

In the case of `CCCC(CCC)(C(=O)OCC)C(=O)OCC`, the Potency result in test [1], in test [2], in test [4] and in test [5] was “inactive” throughout. Besides, the call in test [3] was inactive.

Take `C=CCCC=C`: the Potency result in test [1], in test [2] and in test [4] was “inactive” each time. Moreover, the call in test [3] was inactive.

Regarding `CCCCN1C[C@H](O)[C@@H](O)[C@H](O)[C@H]1CO`, the Potency result in test [1], in test [2], in test [4] and in test [5] was “inactive” in each case. The call in test [3] was inactive.

For `C[C@@H](N)C(=O)O`, the Potency result in test [1], in test [2] and in test [4] was “inactive” each time. The result in test [3] was inactive.

As to `C=CCCCCCCCCO`, the Potency entry in test [1] and in test [2] was “inactive” each time. In test [3], the compound was called inactive.

Regarding `CC(=O)OC(C)OC(C)=O`, the Potency in test [1] was 2.01 µM (active). In addition, the Potency result in test [2], in test [4] and in test [5] was “inactive” in each case. Further, the result in test [3] was inactive.

With `CC(C)c1ccccc1`, the Potency entry in test [1], in test [2] and in test [4] was “inactive” throughout. In addition, the call in test [3] was inactive.
